Reference: PubChem BioAssay AID1159580 (chemical genetic matrix, 2015)
Where “and” joins values, the source holds several entries; their conditions need not be identical. Equal entries are not always repeated. Hit rate of the full screen: of about 5,500 compounds, about 2,000 (36%) were called active. Roughly 18% stayed inconclusive and do not appear here. Rule as the data show it: active = normalized growth mostly below about 0.91 (no sharp cut-off); inconclusive = no clear call, values can overlap the other calls; inactive = mostly above about 0.92. Some of the results follow.

Experiment: chemical genetic growth profiling, strain panel (AID 1159580);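 also: tested at 20 µM; growth read once vehicle control cultures reached saturation at 30 °C; 1 = growth at the plate median or of vehicle wells; lower values mean less growth of the strain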
Settings: S. cerevisiae deletion strains, growth OD

Measured: normalized growth

CC(C)c1ccc2c(c1)CCC1C(C)(C(N)=O)CCCC21C (stereo unspecified)
0.815 (active) and 0.881 (inactive): locus YHR030C, strain SLT2, stronger effect = lower value
0.695 (active) and 0.911 (inactive): locus YJL095W, strain BCK1, stronger effect = lower value
active: locus YDL074C, strain BRE1, stronger effect = lower value 0.76 | locus YDL192W, strain arf1, stronger effect = lower value 0.831 | locus YDR137W, strain rgp1, stronger effect = lower value 0.679 | locus YDR392W, strain spt3, stronger effect = lower value 0.627 | locus YER155C, strain BEM2, stronger effect = lower value 0.89 | locus YER167W, strain BCK2, stronger effect = lower value 0.898 | locus YGL086W, strain mad1, stronger effect = lower value 0.894 | locus YGR229C, strain SMI1, stronger effect = lower value 0.654 | locus YHR079C, strain IRE1, stronger effect = lower value 0.848 | locus YHR142W, strain chs7, stronger effect = lower value 0.801 | locus YKL009W, strain mrt4, stronger effect = lower value 0.856 | locus YKR001C, strain vps1, stronger effect = lower value 0.78 | locus YLR039C, strain RIC1, stronger effect = lower value 0.569 | locus YLR113W, strain HOG1, stronger effect = lower value 0.78 | locus YLR262C, strain YPT6 (second series), stronger effect = lower value 0.734 | locus YLR262C, strain YPT6, stronger effect = lower value 0.498 | locus YLR330W, strain CHS5, stronger effect = lower value 0.909 | locus YLR342W, strain FKS1 (second series), stronger effect = lower value 0.645 | locus YLR371W, strain rom2, stronger effect = lower value 0.671 | locus YLR418C, strain cdc73, stronger effect = lower value 0.76 | locus YMR307W, strain GAS1, stronger effect = lower value 0.418 | locus YNL071W, strain lat1, stronger effect = lower value 0.916 | locus YNL233W, strain BNI4, stronger effect = lower value 0.792 | locus YNL298W, strain CLA4, stronger effect = lower value 0.887 | locus YNR052C, strain pop2, stronger effect = lower value 0.847 | locus YOR061W, strain CKA2, stronger effect = lower value 0.885 | locus YOR184W, strain ser1, stronger effect = lower value 0.703 | locus YPL051W, strain arl3, stronger effect = lower value 0.915
inactive: locus YAL013W, strain DEP1, stronger effect = lower value 0.923 | locus YAL021C, strain ccr4, stronger effect = lower value 1.01 | locus YAL026C, strain drs2, stronger effect = lower value 0.916 | locus YAL030W, strain snc1, stronger effect = lower value 0.966 | locus YBL061C, strain skt5, stronger effect = lower value 0.951 | locus YBR009C, strain hhf1, stronger effect = lower value 0.947 | locus YBR021W, strain FUR4, stronger effect = lower value 1.02 | locus YBR023C, strain chs3, stronger effect = lower value 0.916 | locus YBR171W, strain sec66, stronger effect = lower value 0.952 | locus YBR229C, strain ROT2, stronger effect = lower value 0.983 | locus YBR231C, strain swc5, stronger effect = lower value 0.993 | locus YBR279W, strain paf1, stronger effect = lower value 0.992 | locus YCL011C, strain gbp2, stronger effect = lower value 0.941 | locus YCL016C, strain dcc1, stronger effect = lower value 0.94 | locus YCL029C, strain bik1, stronger effect = lower value 0.969 | locus YCL061C, strain MRC1, stronger effect = lower value 0.953 | locus YCL069W, strain vba3, stronger effect = lower value 0.969 | locus YCR088W, strain abp1, stronger effect = lower value 0.958 | locus YDL005C, strain med2, stronger effect = lower value 0.954 | locus YDL035C, strain GPR1, stronger effect = lower value 0.88 | locus YDL040C, strain nat1, stronger effect = lower value 0.976 | locus YDL101C, strain DUN1, stronger effect = lower value 0.946 | locus YDL134C, strain PPH21, stronger effect = lower value 0.898 | locus YDL185W, strain tfp1, stronger effect = lower value 0.991 | locus YDR001C, strain nth1, stronger effect = lower value 0.948 | locus YDR069C, strain doa4, stronger effect = lower value 0.989 | locus YDR101C, strain arx1, stronger effect = lower value 0.937 | locus YDR159W, strain sac3, stronger effect = lower value 0.895 | locus YDR162C, strain NBP2, stronger effect = lower value 0.872 | locus YDR195W, strain ref2 0.922 | locus YDR297W, strain sur2, stronger effect = lower value 0.968 | locus YDR318W, strain mcm21, stronger effect = lower value 0.931 | locus YDR334W, strain swr1, stronger effect = lower value 0.965 | locus YDR335W, strain msn5, stronger effect = lower value 0.976 | locus YDR388W, stronger effect = lower value 0.972 | locus YDR502C, strain sam2, stronger effect = lower value 0.926 | locus YEL003W, strain gim4, stronger effect = lower value 0.971 | locus YEL037C, strain rad23, stronger effect = lower value 0.973 | locus YEL061C, strain CIN8 (second series), stronger effect = lower value 0.96 | locus YEL061C, strain CIN8, stronger effect = lower value 0.962 | locus YER015W, strain faa2, stronger effect = lower value 0.982 | locus YER016W, strain bim1, stronger effect = lower value 0.967 | locus YER110C, stronger effect = lower value 0.995 | locus YER111C, strain swi4, stronger effect = lower value 0.936 | locus YER155C, strain BEM2 (second series), stronger effect = lower value 0.955 | locus YFR010W, strain ubp6, stronger effect = lower value 0.957 | locus YGL078C, strain dbp3, stronger effect = lower value 0.964 | locus YGL167C, strain pmr1, stronger effect = lower value 0.945 | locus YGL173C, strain kem1, stronger effect = lower value 0.951 | locus YGL227W, strain vid30, stronger effect = lower value 0.965 | locus YGL240W, strain doc1, stronger effect = lower value 0.963 | locus YGL248W, strain PDE1, stronger effect = lower value 0.926 | locus YGL253W, strain hxk2, stronger effect = lower value 0.951 | locus YGR135W, strain pre9, stronger effect = lower value 0.932 | locus YGR252W, strain gcn5, stronger effect = lower value 0.857 | locus YHR013C, strain ard1, stronger effect = lower value 1.09 | locus YHR027C, strain rpn1, stronger effect = lower value 0.979 | locus YHR079C, strain IRE1 (second series), stronger effect = lower value 0.974 | locus YHR094C, strain hxt1, stronger effect = lower value 1 | locus YHR129C, strain ARP1, stronger effect = lower value 0.941 | locus YHR200W, strain rpn10, stronger effect = lower value 0.945 | locus YIL066C, strain RNR3, stronger effect = lower value 0.902 | locus YIL073C, strain SPO22, stronger effect = lower value 0.833 | locus YIL125W, strain kgd1, stronger effect = lower value 0.939 | locus YIR030C, strain dcg1, stronger effect = lower value 0.97 | locus YJL092W, strain hpr5, stronger effect = lower value 0.956 | locus YJL095W, strain BCK1 (second series), stronger effect = lower value 0.966 | locus YJL115W, strain asf1, stronger effect = lower value 0.976 | locus YJL129C, strain trk1, stronger effect = lower value 0.905 | locus YJL134W, strain LCB3, stronger effect = lower value 0.983 | locus YJL154C, strain vps35, stronger effect = lower value 0.961 | locus YJL164C, strain tpk1, stronger effect = lower value 0.941 | locus YJL166W, strain qcr8, stronger effect = lower value 0.965 | locus YJL168C, strain set2, stronger effect = lower value 0.993 | locus YJL187C, strain SWE1 (second series), stronger effect = lower value 0.924 | locus YJL187C, strain SWE1, stronger effect = lower value 0.968 | locus YJR043C, strain POL32, stronger effect = lower value 0.941 | locus YJR066W, strain TOR1, stronger effect = lower value 0.936 | locus YKL068W, stronger effect = lower value 0.965 | locus YKL085W, strain MDH1 (second series), stronger effect = lower value 0.944 | locus YKL085W, strain MDH1, stronger effect = lower value 0.944 | locus YKL160W, strain elf1, stronger effect = lower value 0.952 | locus YKL190W, strain CNB1, stronger effect = lower value 0.969 | locus YKR026C, strain gcn3, stronger effect = lower value 0.969 | locus YKR091W, strain srl3, stronger effect = lower value 0.963 | locus YLL001W, strain dnm1, stronger effect = lower value 0.926 | locus YLL026W, stronger effect = lower value 0.976 | locus YLL041C, strain sdh2, stronger effect = lower value 0.96 | locus YLR027C, strain aat2, stronger effect = lower value 0.979 | locus YLR058C, strain SHM2, stronger effect = lower value 0.949 | locus YLR102C, strain apc9, stronger effect = lower value 0.986 | locus YLR221C, strain rsa3, stronger effect = lower value 0.916 | locus YLR258W, strain gsy2, stronger effect = lower value 0.966 | locus YLR268W, strain sec22, stronger effect = lower value 0.917 | locus YLR320W, strain mms22, stronger effect = lower value 0.911 | locus YLR342W, strain FKS1, stronger effect = lower value 0.946 | locus YLR357W, strain rsc2, stronger effect = lower value 0.952 | locus YLR370C, strain arc18, stronger effect = lower value 0.952 | locus YLR384C, strain iki3, stronger effect = lower value 0.954 | locus YML016C, strain PPZ1, stronger effect = lower value 0.977 | locus YML032C, strain rad52, stronger effect = lower value 0.954 | locus YML120C, strain ndi1, stronger effect = lower value 0.939 | locus YML124C, strain tub3, stronger effect = lower value 0.972 | locus YMR058W, strain fet3, stronger effect = lower value 0.958 | locus YMR078C, strain ctf18, stronger effect = lower value 0.984 | locus YMR125W, strain sto1, stronger effect = lower value 0.954 | locus YMR129W, stronger effect = lower value 0.952 | locus YMR205C, strain PFK2, stronger effect = lower value 0.894 | locus YMR223W, strain ubp8, stronger effect = lower value 0.929 | locus YMR231W, strain pep5, stronger effect = lower value 0.98 | locus YMR263W, strain SAP30, stronger effect = lower value 0.943 | locus YNL067W, strain RPL9B, stronger effect = lower value 0.935 | locus YNL128W, strain TEP1, stronger effect = lower value 0.925 | locus YNL183C, strain NPR1, stronger effect = lower value 0.9 | locus YNL209W, strain ssb2, stronger effect = lower value 0.974 | locus YNL248C, strain rpa49, stronger effect = lower value 0.942 | locus YNL250W, strain rad50, stronger effect = lower value 0.97 | locus YNL271C, strain bni1, stronger effect = lower value 0.951 | locus YNL307C, strain MCK1, stronger effect = lower value 0.942 | locus YNL322C, strain KRE1 (second series), stronger effect = lower value 0.937 | locus YNR049C, strain mso1, stronger effect = lower value 0.969 | locus YOL012C, strain htz1 1.06 | locus YOL147C, strain pex11, stronger effect = lower value 0.965 | locus YOR001W, strain rrp6, stronger effect = lower value 0.973 | locus YOR069W, strain VPS5, stronger effect = lower value 0.966 | locus YOR070C, strain gyp1, stronger effect = lower value 0.955 | locus YOR080W, strain dia2, stronger effect = lower value 0.964 | locus YOR083W, strain WHI5, stronger effect = lower value 0.917 | locus YOR106W, strain vam3, stronger effect = lower value 0.955 | locus YOR136W, strain idh2, stronger effect = lower value 0.962 | locus YOR144C, strain elg1, stronger effect = lower value 0.956 | locus YOR231W, strain MKK1, stronger effect = lower value 0.891 | locus YOR265W, strain rbl2, stronger effect = lower value 0.965 | locus YOR270C, strain vph1, stronger effect = lower value 0.984 | locus YOR290C, strain snf2, stronger effect = lower value 0.902 | locus YOR316C, strain cot1, stronger effect = lower value 0.983 | locus YPL078C, strain atp4, stronger effect = lower value 0.946 | locus YPL106C, strain sse1, stronger effect = lower value 0.93 | locus YPL240C, strain hsp82, stronger effect = lower value 0.966 | locus YPL241C, strain CIN2, stronger effect = lower value 0.98 | locus YPL256C, strain CLN2, stronger effect = lower value 0.838 | locus YPR119W, strain clb2, stronger effect = lower value 0.942 | locus YPR141C, strain kar3, stronger effect = lower value 0.968 | locus YPR163C, strain tif3, stronger effect = lower value 0.966 | locus YPR167C, strain met16, stronger effect = lower value 0.985 | strain wtn01, stronger effect = lower value 0.922
